PubChem BioAssay (NCATS)
Several values for one entry are separate records, joined by “and”; a condition that tells them apart may be missing. Equal values may be shown once. Activity calls are given as the source filed them. Unless noted, calls follow the shape of the full dose curve.

Tests used:
[1] = Cell Viability - BJ (AID 421); settings: BJ fibroblast viability, qHTS;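 also: potency is read from the fitted curve at half-maximal effect; cells exposed to compound for 40 hours at 37 °C before readout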
Procedure, shortened: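 Normal human BJ foreskin fibroblasts, 1500/well in complete medium, treated 40 hr at 37 °C. Cellular ATP by CellTiter-Glo luminescence; normalized to DMSO and 100 uM tamoxifen, AC50 from Hill fit.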

[2] = Cell Viability - Hek293 (AID 427;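 active = compounds whose dose-response curve shows a full or clear partial loss of cell viability, called from curve shape rather than a numeric limit; inconclusive = weak partial curves or an effect only at the top dose; inactive = no dose-dependent loss of viability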;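 also: potency is read from the fitted curve at half-maximal effect; cells exposed to compound for 40 hours at 37 °C before reading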); settings: qHTS
Procedure, shortened: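 HEK293 cells in complete medium were exposed to compound for 40 hr at 37 °C, then cellular ATP was read by CellTiter-Glo luminescence. Data were normalized to DMSO (basal) and 100 uM tamoxifen (100% inhibition), and AC50 came from Hill fits.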

[3] = target: Estrogen receptor (Homo sapiens) (UniProt P03372); experiment: qHTS assay for small molecule antagonists of estrogen receptor alpha signaling (AID 588513; active = well fitted curve in the direction sought with a large enough effect in the signal ratio, with a control signal flat, not every such curve was filed as active; inconclusive = small, poorly fitted or top-dose-only effect, or effect the other way, or a change in a side signal; inactive = no such curve, though single readings can be large or run the other way; the % refers to the signal ratio; also: potency is read from the fitted curve at half-maximal effect; as to activity, negative = inhibition: % is scaled to controls: 0 for no effect and ±100 for the full control effect); settings: ER-alpha-UAS-bla HEK293, beta-lactamase ratio, antagonist mode; series mostly up to 76.9 µM
Sequence of Estrogen receptor (Homo sapiens) (P03372 whole entry, looked up): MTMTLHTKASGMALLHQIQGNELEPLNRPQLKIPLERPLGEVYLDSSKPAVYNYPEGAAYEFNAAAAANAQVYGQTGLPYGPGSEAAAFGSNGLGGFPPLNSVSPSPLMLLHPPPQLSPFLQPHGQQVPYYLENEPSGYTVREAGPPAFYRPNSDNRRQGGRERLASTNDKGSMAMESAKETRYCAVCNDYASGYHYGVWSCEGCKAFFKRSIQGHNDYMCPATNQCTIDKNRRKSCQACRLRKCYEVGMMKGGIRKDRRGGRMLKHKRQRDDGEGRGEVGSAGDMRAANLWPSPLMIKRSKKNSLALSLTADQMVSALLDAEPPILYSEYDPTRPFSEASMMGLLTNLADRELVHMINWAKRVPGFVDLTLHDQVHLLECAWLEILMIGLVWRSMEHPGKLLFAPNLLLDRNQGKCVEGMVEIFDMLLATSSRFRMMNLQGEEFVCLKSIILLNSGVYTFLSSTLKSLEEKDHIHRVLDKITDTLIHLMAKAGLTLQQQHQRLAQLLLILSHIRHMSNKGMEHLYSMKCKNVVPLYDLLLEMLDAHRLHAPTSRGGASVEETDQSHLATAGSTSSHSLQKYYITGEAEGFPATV
Procedure, shortened: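 ER-alpha-UAS-bla GripTite HEK 293 cells in medium with 2% charcoal/dextran-treated FBS were preincubated 4 h at 37 C, dosed with compound (1:2 titration), stimulated with 0.5nM 17-beta-estradiol for 18 h, then read by CCF4 beta-lactamase fluorescence.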

[4] = target: Estrogen receptor (Homo sapiens) (UniProt P03372); experiment: qHTS assay for small molecule agonists of estrogen receptor alpha signaling (AID 588514); settings: ER-alpha-UAS-bla HEK293, beta-lactamase ratio, 18 h; series mostly up to 76.8 µM; also: nearly all actives have a fitted effect of over 70% in size; also: potency is read from the fitted curve at half-maximal effect;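 as to activation: 0% = vehicle only and 100% = reference agonist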
Procedure, shortened: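 Efficacy is expressed against 20 nM 17-beta-estradiol (100%) and DMSO basal (0%); EC50 from Hill equation. Assay: beta-lactamase reporter in ER-alpha-UAS-bla HEK 293 cells, 18 h compound incubation, CCF4 detection.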

[5] = qHTS assay for small molecule antagonists of peroxisome proliferator-activated receptor delta signaling (AID 588535; active = well fitted inhibition curve with a large enough effect in the signal ratio, with a control signal flat, not every such curve was filed as active; inconclusive = small, poorly fitted or top-dose-only effect, or effect the other way, or a change in a side signal; inactive = no such curve, though single readings can be large or run the other way; the % refers to the signal ratio; also: potency is read from the fitted curve at half-maximal effect;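 as to max response: cells co-treated with a PPAR-delta agonist as stimulator during compound exposure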); settings: HEK293T PPARd-UAS-bla, beta-lactamase FRET ratio, 18 h; 460 nm channel
Procedure, shortened: (§1)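 Titrations were run on PPAR-delta-UAS-bla HEK293T cells in charcoal/dextran-stripped serum, incubated 18 h at 37 C. CCF4 fluorescence (460/530 nm) after 2 h RT; Hill equation yields IC50 and maximal response.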

[6] = target: Peroxisome proliferator-activated receptor delta (Homo sapiens) (UniProt Q03181); experiment: as above; settings: HEK293T PPARd-UAS-bla, beta-lactamase FRET ratio, 18 h; series mostly up to 76.7 µM
Sequence of Peroxisome proliferator-activated receptor delta (Homo sapiens) (Q03181 whole entry, looked up): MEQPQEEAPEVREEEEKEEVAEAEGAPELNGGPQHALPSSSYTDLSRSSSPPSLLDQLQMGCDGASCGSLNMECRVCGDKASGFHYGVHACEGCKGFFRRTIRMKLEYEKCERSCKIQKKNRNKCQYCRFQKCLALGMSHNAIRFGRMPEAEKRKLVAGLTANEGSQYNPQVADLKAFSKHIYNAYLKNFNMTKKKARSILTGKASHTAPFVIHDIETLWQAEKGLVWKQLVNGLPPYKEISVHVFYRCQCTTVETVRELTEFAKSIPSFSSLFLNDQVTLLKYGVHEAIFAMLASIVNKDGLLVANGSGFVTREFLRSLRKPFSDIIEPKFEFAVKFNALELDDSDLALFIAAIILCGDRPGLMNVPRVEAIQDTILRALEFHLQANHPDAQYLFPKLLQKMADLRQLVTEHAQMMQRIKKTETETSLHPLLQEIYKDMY
Procedure, shortened: as §1

[7] = target: Vitamin D3 receptor (Homo sapiens) (UniProt P11473); experiment: qHTS assay for small molecule antagonists of vitamin D receptor signaling (AID 588541); settings: HEK293T VDR-UAS-bla, beta-lactamase ratio, antagonist mode; series mostly up to 76.7 µM;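 also: receptor activated by calcitriol during compound treatment; % is scaled to controls: 0 for no effect and ±100 for the full control effect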
Sequence of Vitamin D3 receptor (Homo sapiens) (P11473 whole entry, looked up): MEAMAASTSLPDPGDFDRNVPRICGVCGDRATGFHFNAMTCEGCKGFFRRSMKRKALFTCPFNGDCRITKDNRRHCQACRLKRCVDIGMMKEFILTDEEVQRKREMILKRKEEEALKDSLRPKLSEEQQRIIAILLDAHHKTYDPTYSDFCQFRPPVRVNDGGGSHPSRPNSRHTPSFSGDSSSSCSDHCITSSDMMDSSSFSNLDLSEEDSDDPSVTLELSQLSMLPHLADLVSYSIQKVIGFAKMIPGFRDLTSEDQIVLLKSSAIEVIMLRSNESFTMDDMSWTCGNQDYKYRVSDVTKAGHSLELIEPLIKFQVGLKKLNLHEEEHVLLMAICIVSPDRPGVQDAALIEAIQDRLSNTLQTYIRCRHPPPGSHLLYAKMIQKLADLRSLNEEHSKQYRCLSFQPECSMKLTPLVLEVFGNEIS
Procedure, shortened: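 Antagonist-mode beta-lactamase reporter assay: HEK293T VDR-UAS-bla cells were exposed to titrated compound alongside 1-alpha,25-dihydroxyvitamin D3 at 3 nM final for 16 h. Values were normalized to the 50 nM agonist control and DMSO basal, with IC50 and efficacy from Hill equation fits.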

[8] = qHTS assay for small molecule agonists of the antioxidant response element (ARE) signaling pathway (AID 651741; active = well fitted activation curve with a large enough effect in the signal ratio; inconclusive = small, poorly fitted or top-dose-only effect, or effect the other way, or a change in a side signal; the % refers to the signal ratio; also: potency is read from the fitted curve at half-maximal effect; as to activation: % of control where 0% means no effect); settings: HepG2 ARE-bla reporter, beta-lactamase FRET ratio, 16 h; series mostly up to 96 µM
Procedure, shortened: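 Beta-lactamase reporter under ARE control in HepG2 cells, 2,000 per well, was induced by 16 h compound treatment at 37 C. Read-out was fluorescence from LiveBLAzer B/G FRET substrate after 2 h at room temperature.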

[9] = qHTS assay for small molecule activators of the nuclear factor-kappa B (NF-kB) signaling pathway (AID 651749; active = well fitted activation curve with a large enough effect in the signal ratio; inconclusive = small, poorly fitted or top-dose-only effect, or a change in a side signal; the % refers to the signal ratio; also: % of control where 0% means no effect); settings: NF-kB-bla ME-180 cells, beta-lactamase FRET ratio, 16 h; stronger effect = higher value
Procedure, shortened: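 Activation measured after 16 hr compound treatment at 37C, 5% CO2, of 2,000 ME-180 cells/well stably expressing an NF-kB response element–driven beta-lactamase reporter, via FRET-disruption fluorescence.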

[10] = qHTS assay for small molecule disruptors of the mitochondrial membrane potential - 1 hr assay (AID 651754); settings: series mostly up to 92.2 µM; also: nearly all actives have a fitted effect of over 35% in size; also: potency is read from the fitted curve at half-maximal effect
Procedure, shortened: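 Loss of mitochondrial potential shifts the cationic dye from red mitochondrial aggregates to green cytoplasmic monomers. Cells (HepG2) are treated with compound for 1 hr before a 30 min dye incubation at 37C.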

[11] = target: Nuclear receptor ROR-gamma (Homo sapiens) (UniProt P51449); experiment: qHTS assay for small molecule antagonists of the retinoid-related orphan receptor gamma (ROR-gamma) signaling pathway (AID 651802; active = well fitted curve in the direction sought with a large enough effect; inconclusive = small, poorly fitted or top-dose-only effect, or another doubt; inactive = no such curve, though single readings can be large; an effect the other way counts as inactive or inconclusive; also: nearly all actives have a fitted effect of over 60% in size; also: potency is read from the fitted curve at half-maximal effect;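 as to activity change, negative = inhibition: CHO cells with doxycycline-induced ROR-gamma expression; % is scaled to controls: 0 for no effect and ±100 for the full control effect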); settings: ROR-gamma antagonist cell reporter assay; series mostly up to 92.2 µM
Sequence of Nuclear receptor ROR-gamma (Homo sapiens) (P51449 whole entry, looked up): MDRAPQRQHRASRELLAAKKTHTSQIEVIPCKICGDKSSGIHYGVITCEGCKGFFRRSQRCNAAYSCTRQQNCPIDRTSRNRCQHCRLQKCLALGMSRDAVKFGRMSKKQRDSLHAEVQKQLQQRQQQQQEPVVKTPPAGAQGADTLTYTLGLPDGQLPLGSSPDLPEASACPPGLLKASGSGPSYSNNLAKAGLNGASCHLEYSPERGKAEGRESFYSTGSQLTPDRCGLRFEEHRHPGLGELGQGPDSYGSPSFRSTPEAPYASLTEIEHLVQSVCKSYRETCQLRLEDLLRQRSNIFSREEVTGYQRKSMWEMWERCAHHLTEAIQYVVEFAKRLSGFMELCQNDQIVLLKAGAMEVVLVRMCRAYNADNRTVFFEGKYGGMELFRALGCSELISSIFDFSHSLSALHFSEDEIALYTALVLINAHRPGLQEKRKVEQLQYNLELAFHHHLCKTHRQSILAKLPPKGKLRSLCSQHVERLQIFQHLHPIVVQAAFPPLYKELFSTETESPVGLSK
Procedure, shortened: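 Steps: cells dispensed; compound or DMSO transferred by pin tool; doxycycline added to induce the ROR response element-driven luciferase; plates held 16hr at 37C; ONE-Glo added and luminescence measured.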

[12] = qHTS assay for small molecule activators of the human pregnane X receptor (PXR) signaling pathway (AID 720659; call rule not given here; also: 0% is about no effect); settings: DPX-2 HepG2 CYP3A4-luciferase, 24 h; series mostly up to 92.3 µM
[13] = target: Mitogen-activated protein kinase 10 (Mus musculus) (UniProt Q61831); experiment: JNK3 AlphaScreen Assay (AID 530; active = well fitted curve in either direction with a large enough effect, not every such curve was filed as active; inconclusive = small, poorly fitted or top-dose-only effect, or another doubt;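 also: kinase came from lysate of stimulated human HepG2 cells; signal reports phosphorylation of biotinylated GST-cJun 1-79 at Ser73 with 10 µM ATP; % is scaled to controls: 0 for no effect and ±100 for the full control effect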); settings: JNK3 lysate, c-Jun phosphorylation; series mostly up to 57.1 µM
Procedure, shortened: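 qHTS titrations with 15 min compound pre-incubation before adding ATP (10 uM final). Read-out: AlphaScreen of Ser73-phosphorylated biotin-GST-cJun using HepG2 lysate JNK3 activated by IL-1β and TNFα.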

[14] = target: Peroxisome proliferator-activated receptor gamma (Homo sapiens) (UniProt P37231); experiment: qHTS assay for small molecule antagonists of peroxisome proliferator-activated receptor gamma signaling (AID 588537; active = well fitted inhibition curve with a large enough effect in the signal ratio, with a control signal flat, not every such curve was filed as active; inconclusive = small, poorly fitted or top-dose-only effect, or effect the other way, or a change in a side signal; the % refers to the signal ratio;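 also: reporter cells co-stimulated with 50 nM rosiglitazone agonist during compound treatment; % of control where 0% means no effect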); settings: HEK293 PPARg-UAS-bla, beta-lactamase ratio, antagonist mode; series mostly up to 76.8 µM
Sequence of Peroxisome proliferator-activated receptor gamma (Homo sapiens) (P37231 whole entry, looked up): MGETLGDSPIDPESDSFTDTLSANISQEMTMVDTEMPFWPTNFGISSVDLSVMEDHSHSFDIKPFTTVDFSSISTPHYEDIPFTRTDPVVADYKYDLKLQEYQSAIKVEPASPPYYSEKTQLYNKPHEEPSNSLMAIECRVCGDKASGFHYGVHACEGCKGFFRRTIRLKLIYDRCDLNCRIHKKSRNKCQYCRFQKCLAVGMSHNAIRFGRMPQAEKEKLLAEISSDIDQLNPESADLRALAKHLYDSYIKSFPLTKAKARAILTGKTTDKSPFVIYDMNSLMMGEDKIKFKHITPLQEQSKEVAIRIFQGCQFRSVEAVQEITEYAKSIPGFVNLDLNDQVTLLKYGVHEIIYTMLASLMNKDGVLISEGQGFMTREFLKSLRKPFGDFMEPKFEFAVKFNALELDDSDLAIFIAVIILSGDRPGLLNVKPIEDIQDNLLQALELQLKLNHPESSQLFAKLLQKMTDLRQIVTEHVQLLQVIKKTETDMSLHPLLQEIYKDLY
Procedure, shortened: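 Antagonist-mode β-lactamase reporter screen run as a titration series. HEK293 PPARγ-UAS-bla cells are stimulated with rosiglitazone (50 nM final) for 16 h, then CCF4 is read at 460/530 nm. Data are scaled between DMSO and rosiglitazone and fitted to the Hill equation.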

[15] = Cell Viability - MRC5 (AID 434); settings: MRC5 lung fibroblast viability, qHTS;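 also: potency is read from the fitted curve at half-maximal effect; potency reflects cytotoxicity seen as loss of intracellular ATP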
Procedure, shortened: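 AC50 values come from Hill-equation fits of intracellular ATP loss, measured by CellTiter-Glo luminescence. Normal lung fibroblasts (MRC5) had 40 hr compound treatment at 37 C, normalized between DMSO and 100 uM tamoxifen.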

[16] = target: Luciferin 4-monooxygenase (Photinus pyralis) (UniProt P08659); experiment: Biochemical firefly luciferase enzyme assay for NPC (AID 624030; active = well fitted curve in the direction sought with a large enough effect; inconclusive = small, poorly fitted or top-dose-only effect, or another doubt; inactive = no such curve, though single readings can be large; an effect the other way counts as inactive or inconclusive;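 also: purified P. pyralis luciferase at 10 nM with luciferin and ATP substrate; 0% = DMSO and -100% = full luciferase inhibition by PTC124 control; nearly all actives have a fitted effect of over 70% in size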); settings: purified P. pyralis luciferase, luminescence, 5 min; series mostly up to 58.6 µM
Sequence of Luciferin 4-monooxygenase (Photinus pyralis) (P08659 whole entry, looked up): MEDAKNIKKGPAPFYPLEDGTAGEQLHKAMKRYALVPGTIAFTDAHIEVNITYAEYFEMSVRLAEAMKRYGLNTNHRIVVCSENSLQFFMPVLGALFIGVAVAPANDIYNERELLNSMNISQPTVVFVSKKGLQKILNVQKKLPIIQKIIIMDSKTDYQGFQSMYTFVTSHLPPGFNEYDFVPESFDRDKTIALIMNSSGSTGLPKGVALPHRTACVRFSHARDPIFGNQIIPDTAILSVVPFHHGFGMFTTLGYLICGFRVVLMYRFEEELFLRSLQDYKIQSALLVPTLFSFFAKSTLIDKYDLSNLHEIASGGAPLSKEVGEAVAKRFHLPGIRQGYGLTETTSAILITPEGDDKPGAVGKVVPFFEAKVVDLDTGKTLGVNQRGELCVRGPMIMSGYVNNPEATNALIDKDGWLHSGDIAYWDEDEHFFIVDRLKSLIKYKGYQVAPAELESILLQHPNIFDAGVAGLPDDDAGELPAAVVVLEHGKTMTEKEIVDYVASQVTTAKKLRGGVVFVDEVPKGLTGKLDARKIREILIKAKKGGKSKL
Procedure, shortened: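 Direct inhibition of firefly luciferase enzyme (10 nM final, 50 mM Tris Acetate) assessed by luminescence within 5 minutes. Percent activity scaled between DMSO and PTC124 positive control, with concentration-effect curves classified by fit quality and response.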

[17] = qHTS profiling for inhibitors of Plasmodium falciparum proliferation (AID 504749; active = well fitted curve in the direction sought with a large enough effect; inconclusive = small, poorly fitted or top-dose-only effect, or another doubt; inactive = no such curve, though single readings can be large; an effect the other way counts as inactive or inconclusive; also: nearly all actives have a fitted effect of over 60% in size; also: potency is read from the fitted curve at half-maximal effect;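 as to activity, negative = inhibition: 0% = DMSO vehicle and full inhibition = artemisinin control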); settings: P. falciparum in erythrocytes, SYBR Green DNA, 72 h, at 28.7 µM (top of the series)
Procedure, shortened: (§2)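 SYBR Green fluorescence of parasite DNA, read after lysis and overnight dark incubation, measured growth over 72 h in erythrocyte culture at 0.3% parasitemia and 2.5% hematocrit. Data normalised to DMSO and 0.29 uM artemisinin, with plate-drift correction.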

CP262 = experiment: as above; settings: P. falciparum in erythrocytes, SYBR Green DNA, 72 h; series mostly up to 28.7 µM
Procedure, shortened: as §2

CP291 = experiment: as above; settings: P. falciparum in erythrocytes, SYBR Green DNA, 72 h; series mostly up to 28.7 µM
Procedure, shortened: as §2

GB4 = experiment: as above; settings: P. falciparum in erythrocytes, SYBR Green DNA, 72 h; series mostly up to 28.7 µM
Procedure, shortened: as §2

Cc1ccccc1C
inactive: Potency [1] > 92 µM | Potency [2] > 92 µM | Potency [3] | Potency [4] | Potency [6] | outcome [7] | Potency [8] | activation [9] -0.0827% and -0.301% | Potency [10] | Potency [11] | outcome [12]
-3.07% and -4.26%: max response [5]

COc1c2ccoc2cc2oc(=O)ccc12
inactive: Potency [1] > 92 µM | Potency [2] > 92 µM | Potency [13] | Potency [3] | Potency [4] | outcome [14] | outcome [7] | Potency [10] | Potency [11] | outcome [12]

CN(C)CCCCCCN(C)C
53.3%: max response [5]
inactive: Potency [2] > 92 µM | Potency [15] > 92 µM | Potency [6] | outcome [7] | Potency [16] | Potency [8] | Potency [10] | activity, negative = inhibition ([17]; parasite line A) 13.6% | activity, negative = inhibition ([17]; parasite line B) -6.83% | Potency (CP262) | Potency (CP291) | Potency (GB4)

COc1ccc2nc(N)sc2c1
inactive: Potency [1] > 92 µM | Potency [3] | Potency [4] | outcome [7] | Potency [10] | Potency [11]
active: Potency [8] 54.5 µM

CCCCCCCCCCCCCCC1CO1 (centres undefined)
14.3%: max response [5]
inactive: Potency [1] > 92 µM | Potency [2] > 92 µM | Potency [13] | Potency [3] | Potency [4] | Potency [6] | outcome [14] | outcome [7] | Potency [8] | Potency [11] | outcome [12]

C=CC(=O)OCCOCCOCCOCCOC(=O)C=C
active: Potency [2] 24.8 µM and 28.8 µM | Potency [15] 41.6 µM | Potency [3] 39.8 µM [inconclusive] | Potency [6] 28.2 µM | Potency [8] 42.2 µM and 37.6 µM | Potency [11] 11.9 µM and 21.1 µM
inactive: Potency [13] | Potency [10] | outcome [12]
-103%: max response [5]

Cc1ccc([N+](=O)[O-])c(C)c1
-27.9% and -14.4%: max response [5]
inactive: Potency [2] > 92 µM | Potency [15] > 92 µM | Potency [13] | Potency [3] | Potency [4] | Potency [6] | outcome [14] | outcome [7] | Potency [8] | Potency [10] | Potency [11] | outcome [12]

CC(C)=CCCC(C)CCO (centres undefined)
6.53% and 29.8%: max response [5]
inactive: Potency [1] > 92 µM | Potency [13] | Potency [3] | Potency [4] | Potency [6] | outcome [14] | Potency [8] | activation [9] 0.223% and -0.597% | Potency [10] | Potency [11] | outcome [12]

CCCCCCCCO
inactive: Potency [1] > 92 µM | Potency [15] > 92 µM | Potency [13] | Potency [3] | Potency [4] | Potency [6] | outcome [14] | outcome [7] | Potency [8] | Potency [10] | Potency [11] | outcome [12]
-13.8% and 47.8%: max response [5]

Cc1cccc([N+](=O)[O-])c1C
-14.5% and -6.43%: max response [5]
inactive: Potency [1] > 92 µM | Potency [2] > 92 µM | Potency [15] > 92 µM | Potency [13] | Potency [3] | Potency [4] | Potency [6] | outcome [14] | outcome [7] | Potency [8] | activation [9] -0.813% and -0.315% | Potency [10] | outcome [12]

C1OCOCO1
inactive: Potency [1] > 92 µM | Potency [15] > 92 µM | Potency [13] | Potency [6] | Potency [16] | Potency [8] | activation [9] -1.91% | Potency [10] | Potency [11] | activity, negative = inhibition ([17]; parasite line A) -0.0178% | activity, negative = inhibition ([17]; parasite line B) 3.44% | Potency (CP262) | Potency (CP291) | Potency (GB4) | outcome [12]
2.46%: max response [5]

Cc1c(N=C=O)cccc1N=C=O
inactive: Potency [1] > 92 µM | Potency [2] > 92 µM | Potency [15] > 92 µM | Potency [13] | Potency [3] | Potency [4] | outcome [14] | outcome [7] | Potency [8] | activation [9] -0.751% and -0.0469% | Potency [11] | outcome [12]

CCCCC(CC)CN (centres undefined)
inactive: Potency [1] > 92 µM | Potency [2] > 92 µM | Potency [13] | Potency [3] | Potency [4] | Potency [6] | outcome [14] | outcome [7] | Potency [8] | activation [9] -0.627% and -0.116% | Potency [10] | Potency [11] | outcome [12]
-11.9% and 2.89%: max response [5]

CCC(C)c1ccccc1O (centres undefined)
inactive: Potency [1] > 92 µM | Potency [15] > 92 µM | Potency [13] | Potency [6] | outcome [14] | outcome [7] | activation [9] 0.327% and -0.174% and -0.563% | Potency [10] | Potency [11] | outcome [12]
-8.1% and -17.6%: max response [5]

CCCN(CCC)C(=O)SCC
inactive: Potency [1] > 92 µM | Potency [13] | Potency [3] | Potency [4] | outcome [14] | outcome [7] | Potency [8] | Potency [11] | outcome [12]

O=C1c2ccccc2C(=O)C1c1ccc2ccccc2n1
active: Potency [1] 33.1 µM | Potency [4] 1 µM | Potency [8] 1.37 µM and 1.5 µM | Potency [10] 0.944 µM
inactive: Potency [3] | outcome [14] | outcome [7] | activation [9] -1.78% and 4.34%

CN1CC[C@H](CN2c3ccccc3Sc3ccccc32)C1
active: Potency (CP291) 15.1 µM | Potency (GB4) 13.5 µM
inactive: activity change, negative = inhibition [13] 0.762% [at 11.4 µM] | Potency [16] | Potency (CP262)

c1ccc2c(c1)c1cccc3ccc4cccc2c4c31
25.2% and 42.4%: max response [5]
inactive: Potency [2] > 92 µM | Potency [15] > 92 µM | Potency [13] | Potency [3] | Potency [4] | Potency [6] | outcome [7] | activation [9] 2.08% and 3.95% | Potency [10] | Potency [11] | outcome [12]

O=C(O)CC(C(=O)O)C(CC(=O)O)C(=O)O (centres undefined)
5.81%: max response [5]
inactive: Potency [13] | Potency [3] | Potency [4] | Potency [6] | outcome [14] | outcome [7] | Potency [8] | activation [9] -0.643% and 0.457% | Potency [10] | outcome [12]
